D2 ag-1 = Beta-Arrestin HTS for Positive Allosteric Modulators of the Human D2 Dopamine Receptor: Agonists; AID 624465, 2012; activation, % (concentration not given with the values); 0.084% of 360,000 active; DiscoveRx PathHunter D2 beta-arrestin, luminescence, 90 min; 100% = 57 uM dopamine signal; in the data active = activation above about 40%; inconclusive = between about 15% and that limit
Target sequence (P14416 whole entry, looked up): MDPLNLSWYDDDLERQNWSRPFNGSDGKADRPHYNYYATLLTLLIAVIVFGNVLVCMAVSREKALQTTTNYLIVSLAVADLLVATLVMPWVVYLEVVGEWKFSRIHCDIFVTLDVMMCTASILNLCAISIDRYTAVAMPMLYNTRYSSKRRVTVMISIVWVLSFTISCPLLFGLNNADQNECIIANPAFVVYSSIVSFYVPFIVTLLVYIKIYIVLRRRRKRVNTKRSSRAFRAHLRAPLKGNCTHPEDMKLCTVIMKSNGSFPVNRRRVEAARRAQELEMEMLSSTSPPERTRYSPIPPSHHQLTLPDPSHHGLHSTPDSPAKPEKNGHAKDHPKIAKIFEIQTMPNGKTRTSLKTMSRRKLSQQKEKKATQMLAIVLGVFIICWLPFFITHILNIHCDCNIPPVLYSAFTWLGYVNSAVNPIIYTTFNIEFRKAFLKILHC
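DiscoveRx PathHunter D2 beta-arrestin cells (2,100/well) attached overnight, then compound-stimulated 90 min at 37 C in HBSS/10 mM HEPES/0.1% Tween-20 buffer; beta-galactosidase complementation read by luminescence after 1 h at ambient temperature. Dopamine 57 uM final (EC100) as control.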
D2 ag-2 = HTS Assay for Allosteric Agonists of the Human D2 Dopamine Receptor: Primary Screen for Agonists; D(2) dopamine receptor (Homo sapiens), P14416; HEK293 T-REx D2 cells, calcium flux agonist mode; activation, % at 2 µM; 0.53% of 340,000 active; AID 485358, 2010;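 active = activation over 3 SD above normal in the single-dose calcium agonist read, cut at about 30% in these data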; note: 0% is about no effect
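Agonism is scored from calcium flux in a force-coupled, inducible HEK293 cell line expressing D2, read kinetically for 180 s after compound addition against dopamine controls.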
D2 PAM-1 = Beta-Arrestin HTS for Positive Allosteric Modulators of the Human D2 Dopamine Receptor: Potentiators; D(2) dopamine receptor (Homo sapiens), P14416; AID 624464, 2012; 0.23% of 360,000 active; DiscoveRx D2 beta-arrestin cells, luminescence, 90 min; 100% = 57 uM dopamine signal; potentiation, % (test concentration not listed); in the data active = potentiation above about 50%; inconclusive = mostly about 30% to 49%
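PathHunter beta-arrestin assay in DiscoveRx D2 cells. Compounds were added with an EC20 of dopamine (50 nM final) for 90 min at 37 deg C. Luminescence was read 1 h after detection reagent, with 57 uM dopamine as the EC100 control.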
D2 PAM-2 = HTS Assay for Positive Allosteric Modulators of the Human D2 Dopamine Receptor: Primary Screen for Potentiators; HEK293 T-REx D2, calcium flux, EC20 dopamine potentiation; 0.34% of 340,000 active; D(2) dopamine receptor (Homo sapiens), P14416; potentiation, % at 10 µM; AID 485347, 2010;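 active = potentiation over 3 SD above the plate norm, cut at about 30% in these data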; note: 0% is about no effect
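Calcium flux readout, no-wash dye, 1 read/s. Inducible HEK293 Trex D2 line, overnight 30 C. Compound alone 180 s (agonist flags), then EC20 dopamine, another 180 s to score potentiation.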
D2 antagonist = HTS Assay for Allosteric Antagonists of the Human D2 Dopamine Receptor: Primary Screen for Antagonists; D(2) dopamine receptor (Homo sapiens), P14416; inhibition, % at 10 µM; AID 485344, 2010; 2% of 340,000 active; HEK293 TREx D2 cells, calcium flux, dopamine EC80; in the data active = inhibition above about 30%; inactive = below that, where a call was filed; note: 0% is about no effect
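Inhibition of EC80 dopamine-driven calcium flux, recorded kinetically, defines activity here; cells are a tetracycline-induced HEK293 T-REx line expressing force-coupled D2.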
An asterisk follows results filed as active. In the library only some 2.4% were active in any assay of this set; here they are far more common.

What do the screens show for `COc1cccc(CNS(=O)(=O)c2cc(Br)cc3c2N(C(C)=O)C(C)C3)c1` (centres undefined)?
D2 ag-1: -1; D2 ag-2: 0; D2 PAM-1: -13; D2 PAM-2: -23; D2 antagonist: 40*

What do the screens show for `Cc1cc(C)c(NC(=O)Cn2nc(-c3ccncc3)ccc2=O)c(C)c1`?
D2 ag-2: -1; D2 PAM-2: -4

Results for Cc1cc(C)cc(NC(=O)CN2CCN(c3ncccn3)CC2)c1 ?
D2 ag-1: 7; D2 ag-2: -1; D2 PAM-1: -4; D2 PAM-2: 5; D2 antagonist: -2

How did CC1CC(C)(C)NC(=S)N1CCCC(=O)NCc1ccccc1 (centres undefined) do in these assays?
D2 ag-1: -1; D2 ag-2: 1; D2 PAM-1: -1; D2 PAM-2: 9; D2 antagonist: 37*

What do the screens show for `CC(C)n1cnc2c(N(C)c3ccccc3)nc(N(CCN(C)C)Cc3ccccc3)nc21`?
D2 ag-1: 2; D2 ag-2: 0; D2 PAM-1: -23; D2 PAM-2: -18; D2 antagonist: 34*

How did COc1ccccc1NC(=O)N1CCN(c2ccccc2F)CC1 do in these assays?
D2 ag-1: -1; D2 PAM-1: -12

How did Cc1cc(C)cc(NC(=O)C2CCCN2S(=O)(=O)c2cccc3nsnc23)c1 (centres undefined) do in these assays?
D2 ag-2: -1; D2 PAM-2: -5

Results for CC1CCn2c(nc3cc(C(=O)NCc4ccc(OC(C)C)cc4)ccc32)C1 (centres undefined) ?
D2 ag-2: -1; D2 PAM-2: 11

What do the screens show for `O=C(Nc1ccc(F)cc1)c1ccc2ncsc2c1`?
D2 ag-1: 6; D2 ag-2: 0; D2 PAM-1: -3; D2 PAM-2: -6; D2 antagonist: 18

How did O=C(Cn1cnc2c(nnn2-c2ccccc2)c1=O)NCc1ccco1 do in these assays?
D2 ag-1: -5; D2 ag-2: 0; D2 PAM-1: -2; D2 PAM-2: -10; D2 antagonist: 40*

Results for COc1ccc(CC(=O)Nc2ccc3nc(SC)sc3c2)cc1OC ?
D2 ag-1: 4; D2 ag-2: 33*; D2 PAM-1: 1; D2 PAM-2: -22; D2 antagonist: 21

How did CC(=O)c1cccc(N2C(=NC(=O)CCc3ccccc3)SC3CS(=O)(=O)CC32)c1 (centres undefined) do in these assays?
D2 ag-1: -2; D2 ag-2: 0; D2 PAM-1: -7; D2 PAM-2: -2; D2 antagonist: 32*

What do the screens show for `O=C(CSc1nc2ccc(N3CCOCC3)cc2c(=O)n1CCc1ccccc1)NCC1CCCO1` (centres undefined)?
D2 ag-1: 14; D2 ag-2: 1; D2 PAM-1: 6; D2 antagonist: 41*

How did COc1cc(OC)c(OC)cc1CN1CCCC(C(=O)c2sccc2C)C1 (centres undefined) do in these assays?
D2 ag-1: -5; D2 ag-2: -1; D2 PAM-1: -7; D2 PAM-2: -20; D2 antagonist: 5

How did Cc1ccc(CCNC(=O)Cc2ccc(NC3=NC4CS(=O)(=O)CC4S3)cc2)cc1 (centres undefined) do in these assays?
D2 ag-1: -6; D2 ag-2: 0; D2 PAM-1: -5; D2 PAM-2: -4; D2 antagonist: 38*

What do the screens show for `COc1cccc(/C=N/NC(=O)CNC(=O)c2cccnc2)c1O`?
D2 ag-1: -1; D2 ag-2: 1; D2 PAM-1: 0; D2 PAM-2: -2; D2 antagonist: 3

How did O=C(NNC(=O)C1CCN(S(=O)(=O)c2cccc(C(F)(F)F)c2)CC1)C1CC1 do in these assays?
D2 ag-1: 1; D2 ag-2: 0; D2 PAM-1: 3; D2 PAM-2: -3; D2 antagonist: 4
